# From PubChem BioAssay (EPA / NIEHS)
# Inconclusive results are not listed. Activity calls are given as the source filed them. Rule for the calls, unless noted: active = hit-call score of the fitted dose curve at least 0.9, where 1 is the maximum; inconclusive = response in the unintended direction; inactive = score below 0.9.
# Tests used:
# [1] = Tanguay_ZF_120hpf_OTIC_legacy: (Legacy) Oregon State University Tanguay Lab 120 Hour Post-fertilization zebrafish Assay for Otic Vesicle Malformation (AID 2283639)
# Outline: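 Tropical 5D wild-type zebrafish embryos were exposed statically in sealed, foil-covered plates at 28C until 120 hpf, with 0.64% (vol/vol) DMSO final. Otic vesicle malformation was scored present/absent by brightfield microscopy, with DMSO as baseline.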
# [2] = Tanguay_ZF_120hpf_PE_legacy: (Legacy) Oregon State University Tanguay Lab 120 Hour Post-fertilization zebrafish Assay for Pericardial Edema (AID 2283640)
# Outline: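 Read-out is the presence or absence of pericardial edema at 120 hpf under brightfield, with gain of signal fitted against DMSO controls. Larvae (5D wild-type) were statically exposed at 28C with 0.64% final DMSO.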
# [3] = Tanguay_ZF_120hpf_BRAI_legacy: (Legacy) Oregon State University Tanguay Lab 120 Hour Post-fertilization zebrafish Assay for Brain Malformation (AID 2283641)
# Outline: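 Brain malformation in Tropical 5D zebrafish was recorded as a binary endpoint after static compound exposure from early development to 120 hpf at 28C. Activity was analysed against DMSO as negative control.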
# [4] = Tanguay_ZF_120hpf_SOMI_legacy: (Legacy) Oregon State University Tanguay Lab 120 Hour Post-fertilization zebrafish Assay for Somite Malformation (AID 2283647)
# Outline: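 5D WT zebrafish; chorion removed 4 hpf; 1 embryo/well from 6 hpf; static exposure to 120 hpf, 28C, 0.64% DMSO final. Endpoint: somite malformation, binary, brightfield. Mortality excluded.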
# [5] = Tanguay_ZF_120hpf_PFIN_legacy: (Legacy) Oregon State University Tanguay Lab 120 Hour Post-fertilization zebrafish Assay for Pectoral Fin Malformation (AID 2283648);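 note: each larva judged yes or no for fin defect by brightfield with dead larvae skipped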
# Outline: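 5D WT zebrafish; pronase dechorionation 4 hpf; 1 embryo/well at 6 hpf; static exposure to 120 hpf, 28C, sealed, foil-covered; final DMSO 0.64% v/v; 5 uM trimethyltin chloride positive control; fin defect scored yes/no.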
# [6] = Tanguay_ZF_120hpf_PIG_legacy: (Legacy) Oregon State University Tanguay Lab 120 Hour Post-fertilization zebrafish Assay for Pigmentation Malformation (AID 2283650)
# Outline: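 Pronase dechorionation at 4 hpf; embryos plated at 6 hpf, one per well; static exposure, sealed and foil-covered, 28C, to 120 hpf; pigmentation read by brightfield, binary; DMSO 0.64% baseline, 5uM trimethyltin chloride positive control.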
# [7] = Tanguay_ZF_120hpf_CIRC_legacy: (Legacy) Oregon State University Tanguay Lab 120 Hour Post-fertilization zebrafish Assay for Circulatory Malformation (AID 2283651)
# Outline: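 Tropical 5D wild-type embryos, dechorionated with pronase at 4 hpf, were placed singly in wells at 6 hpf and exposed statically at 28C to 120 hpf (0.64% DMSO final). Circulatory malformation was scored present/absent by brightfield microscopy.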
# [8] = Tanguay_ZF_120hpf_SWIM_legacy: (Legacy) Oregon State University Tanguay Lab 120 Hour Post-fertilization zebrafish Assay for Swim Bladder Malformation (AID 2283654);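 note: swim bladder malformation in each larva scored yes or no under brightfield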
# Outline: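 Embryos lacking chorions were exposed individually and statically to test chemical from 6 to 120 hpf at 28C, with 0.64% DMSO as vehicle. At 120 hpf, swim bladder malformation was recorded as present or absent by brightfield microscopy.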
# [9] = Tanguay_ZF_120hpf_TRUN_legacy: (Legacy) Oregon State University Tanguay Lab 120 Hour Post-fertilization zebrafish Assay for Truncated Body (AID 2283655)
# Outline: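 5D wild-type larvae; pronase dechorionation; static exposure 6→120 hpf, 28C; DMSO 0.64% final; 5uM trimethyltin chloride positive control. Readout: presence/absence of truncated body, analyzed relative to DMSO.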
# [10] = Tanguay_ZF_120hpf_NC_legacy: (Legacy) Oregon State University Tanguay Lab 120 Hour Post-fertilization zebrafish Assay for Notochord and Tail Malformation (AID 2283656)
# Outline: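 Dechorionated 5D zebrafish, 1/well from 6 hpf; static exposure to 120 hpf, 28C, sealed, dark; final DMSO 0.64% v/v. NC scored binary (present/absent); dead embryos not scored. Fit vs DMSO baseline, gain direction.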
# [11] = read-out: Broad substrate specificity ATP-binding cassette transporter ABCG2 (Homo sapiens) (UniProt Q9UNQ0); assay: CLD_ABCG2_6hr: CellzDirect (CLD) Gene Expression Assay for ABC Transporter (ABCG2) at 6 hours (AID 2283660)
# Outline: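 Primary human hepatocytes dosed daily with chemicals at multiple concentrations (0.2% DMSO vehicle), harvested 6 h after dosing. ABCG2 mRNA induction read by quantitative nuclease protection assay (qNPA) chemiluminescence; gain of signal fitted against DMSO baseline.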
# [12] = read-out: xenobiotic metabolism (CYP1A1), CYP1A1 (gene 1543); assay: CLD_CYP1A1_6hr: CellzDirect (CLD) Gene Expression Assay for xenobiotic metabolism (CYP1A1) at 6 hours (AID 2283661);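 for AC50: potency for transcript induction above DMSO vehicle baseline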
# Outline: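 Primary human hepatocytes from two donors, compound versus 0.2% DMSO vehicle. CYP1A1 mRNA measured 6 h after dosing by quantitative nuclease protection assay with chemiluminescent read-out; induction fitted relative to DMSO, cytotoxicity flagged by microscopy.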
# [13] = read-out: xenobiotic metabolism (CYP1A2), CYP1A2 (gene 1544); assay: CLD_CYP1A2_6hr: CellzDirect (CLD) Gene Expression Assay for xenobiotic metabolism (CYP1A2) at 6 hours (AID 2283663);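 for AC50: potency is for induction meaning a rise in mRNA above DMSO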
# Outline: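 Primary human hepatocytes from two donor preparations, dosed daily with multiple concentrations in 0.2% DMSO and harvested at 6 h. CYP1A2 mRNA induction measured by chemiluminescent qNPA, gain of signal fitted against DMSO; cytotoxicity flagged morphologically.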
# [14] = Tanguay_ZF_120hpf_CFIN_legacy: (Legacy) Oregon State University Tanguay Lab 120 Hour Post-fertilization zebrafish Assay for Caudal Fin Malformation (AID 2283649)
# Outline: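 Embryos were collected from Tropical 5D wild-type adults and dechorionated at 4 hpf. At 6 hpf each was exposed, one per well, at 0.64% DMSO and 28C. At 120 hpf fin morphology was scored; dead embryos were excluded.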
# [15] = read-out: ABC Transporter (ABCB1), ABCB1 (gene 5243); assay: CLD_ABCB1_6hr: CellzDirect (CLD) Gene Expression Assay for ABC Transporter (ABCB1) at 6 hours (AID 2283659);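 note: hits raise ABCB1 transcript above the DMSO vehicle baseline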
# Outline: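 Primary human hepatocytes (two donor preparations) dosed daily for two days with chemicals at multiple concentrations, 0.2% DMSO vehicle; harvested 6 h post-dose. ABCB1 mRNA induction quantified by qNPA chemiluminescence; gain-of-signal fitted versus DMSO.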
# [16] = read-out: kallikrein-3 (KLK3), KLK3 (gene 354); assay: LTEA_HepaRG_KLK3: Life Technologies and Expression Analysis (LTEA) Assay for kallikrein-3 (KLK3) using HepaRG (AID 2283652; active = hit-call score of the fitted dose curve at least 0.9, where 1 is the maximum; inactive = score below 0.9); settings: mRNA level, 48 h; actives raise or lower the signal
# Outline: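 Differentiated human HepaRG cells in serum-free induction medium exposed 48 h in duplicate, eight-point half-log series from 100 uM in 0.5% DMSO. KLK3 mRNA by qRT-PCR, normalised to ACTB, GAPDH, POLR2A; bidirectional fit versus DMSO.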
# [17] = read-out: solute carrier (SLC22A6), SLC22A6 (gene 9356); assay: LTEA_HepaRG_SLC22A6: Life Technologies and Expression Analysis (LTEA) Assay for solute carrier (SLC22A6) using HepaRG (AID 2283653; active = hit-call score of the fitted dose curve at least 0.9, where 1 is the maximum; inactive = score below 0.9); settings: mRNA level, 48 h; actives raise or lower the signal
# Outline: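 This endpoint tracks SLC22A6 mRNA induction or suppression in human HepaRG cultures after 48 h dosing, concentrations reaching 100 uM. Values derive from bidirectional fitting against DMSO controls.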
# [18] = read-out: solute carrier (SLC10A1), SLC10A1 (gene 6554); assay: LTEA_HepaRG_SLC10A1: Life Technologies and Expression Analysis (LTEA) Assay for solute carrier (SLC10A1) using HepaRG (AID 2283657; active = hit-call score of the fitted dose curve at least 0.9, where 1 is the maximum; inactive = score below 0.9); settings: mRNA level, 48 h; actives raise or lower the signal
# Outline: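 Transcript levels were measured by qRT-PCR after human HepaRG cells received test chemical for 48 hours, up to 100 uM in half-log dilutions. Values come from bidirectional concentration-response fitting relative to 0.5% DMSO vehicle.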
# [19] = read-out: matrix metalloproteinase-1 (MMP1), MMP1 (gene 4312); assay: LTEA_HepaRG_MMP1: Life Technologies and Expression Analysis (LTEA) Assay for matrix metalloproteinase-1 (MMP1) using HepaRG (AID 2283658; active = hit-call score of the fitted dose curve at least 0.9, where 1 is the maximum; inactive = score below 0.9); settings: mRNA level, 48 h; actives raise or lower the signal
# Outline: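 Bidirectional concentration-response fitting relative to 0.5% DMSO gives the endpoint, derived from MMP1 mRNA levels (qRT-PCR) in human HepaRG cells treated 48 h with chemicals up to 100 uM.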
# [20] = CCTE_Simmons_CellTiterGLO_HEK293T: Viability Assessment in CCTE's Assays for Thyroperoxidase (TPO) Inhibition, Simmons Lab (AID 2283665);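 note: cells exposed to compound for 24 h before readout; actives reduce ATP signal below DMSO vehicle meaning cytotoxicity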
# Outline: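 HEK293T cells in DMEM with 1% FBS were dosed with 8 concentrations (5 nM–87.5 uM final, 0.5% DMSO) for 24 hr at 37C; ATP content was read by CellTiter-Glo luminescence, loss-of-signal versus DMSO, three biological replicates.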
# Chain of Broad substrate specificity ATP-binding cassette transporter ABCG2 (Homo sapiens) (Q9UNQ0 whole entry, looked up): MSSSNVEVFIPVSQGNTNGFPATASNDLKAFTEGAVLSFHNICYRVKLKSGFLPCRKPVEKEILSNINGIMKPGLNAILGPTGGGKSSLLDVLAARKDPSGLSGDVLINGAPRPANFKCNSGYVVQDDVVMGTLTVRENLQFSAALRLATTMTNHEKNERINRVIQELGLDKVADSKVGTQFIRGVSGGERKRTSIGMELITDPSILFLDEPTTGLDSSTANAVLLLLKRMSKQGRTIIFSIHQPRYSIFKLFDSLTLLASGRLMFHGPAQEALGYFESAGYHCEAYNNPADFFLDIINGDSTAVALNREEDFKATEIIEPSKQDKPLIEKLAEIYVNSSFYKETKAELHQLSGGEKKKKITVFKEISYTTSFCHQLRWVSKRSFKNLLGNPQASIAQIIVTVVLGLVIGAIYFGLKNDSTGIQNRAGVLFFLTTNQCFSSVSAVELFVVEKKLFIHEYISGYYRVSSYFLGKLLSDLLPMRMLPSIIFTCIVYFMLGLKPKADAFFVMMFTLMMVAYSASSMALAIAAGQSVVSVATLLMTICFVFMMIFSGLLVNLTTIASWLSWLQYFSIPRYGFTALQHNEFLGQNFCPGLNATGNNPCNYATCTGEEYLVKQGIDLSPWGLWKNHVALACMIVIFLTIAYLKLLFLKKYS
compound,measurement,setting,value
COc1cccc(C(=O)NN(C(=O)c2cc(C)cc(C)c2)C(C)(C)C)c1C,outcome,[1],inactive
same,outcome,[2],inactive
same,outcome,[3],inactive
same,outcome,[4],inactive
same,outcome,[5],inactive
same,outcome,[6],inactive
same,outcome,[7],inactive
same,outcome,[8],inactive
same,outcome,[9],inactive
same,outcome,[10],inactive
same,outcome,[11],inactive
same,outcome,[12],inactive
same,outcome,[13],inactive
CC1=NNC(=O)N(/N=C/c2cccnc2)C1,outcome,[1],inactive
same,outcome,[2],inactive
same,outcome,[3],inactive
same,outcome,[4],inactive
same,outcome,[5],inactive
same,outcome,[14],inactive
same,outcome,[7],inactive
same,outcome,[8],inactive
same,outcome,[9],inactive
same,outcome,[10],inactive
same,outcome,[11],inactive
same,AC50,[12],20 µM (active)
same,outcome,[13],inactive
CC(C)=CC1C(C(=O)OCN2C(=O)C3=C(CCCC3)C2=O)C1(C)C (centres undefined),outcome,[2],inactive
same,outcome,[3],inactive
same,outcome,[4],inactive
same,outcome,[5],inactive
same,outcome,[14],inactive
same,outcome,[7],inactive
same,outcome,[8],inactive
same,outcome,[9],inactive
same,outcome,[15],inactive
same,outcome,[11],inactive
same,outcome,[12],inactive
same,outcome,[13],inactive
C#CC(C)(C)NC(=O)c1cc(Cl)cc(Cl)c1,outcome,[1],inactive
same,outcome,[2],inactive
same,outcome,[4],inactive
same,outcome,[14],inactive
same,outcome,[6],inactive
same,outcome,[7],inactive
same,outcome,[8],inactive
same,outcome,[10],inactive
same,outcome,[15],inactive
same,outcome,[11],inactive
same,outcome,[12],inactive
CCOP(=S)(OCC)SCCSCC,outcome,[1],inactive
same,outcome,[2],inactive
same,outcome,[3],inactive
same,outcome,[5],inactive
same,outcome,[14],inactive
same,outcome,[7],inactive
same,outcome,[8],inactive
same,outcome,[9],inactive
same,outcome,[10],inactive
same,outcome,[11],inactive
same,AC50,[12],4.01 µM (active)
same,AC50,[13],3.97 µM (active)
CN1COCN(Cc2cnc(Cl)s2)C1=N[N+](=O)[O-],outcome,[1],inactive
same,outcome,[2],inactive
same,outcome,[3],inactive
same,outcome,[5],inactive
same,outcome,[6],inactive
same,outcome,[7],inactive
same,outcome,[8],inactive
same,outcome,[9],inactive
same,outcome,[10],inactive
same,outcome,[11],inactive
same,outcome,[13],inactive
CNc1cnn(-c2cccc(C(F)(F)F)c2)c(=O)c1Cl,outcome,[2],inactive
same,outcome,[3],inactive
same,outcome,[4],inactive
same,outcome,[5],inactive
same,outcome,[14],inactive
same,outcome,[6],inactive
same,outcome,[7],inactive
same,outcome,[8],inactive
same,outcome,[9],inactive
same,outcome,[11],inactive
same,AC50,[12],3.97 µM (active)
same,AC50,[13],38.7 µM (active)
CCOP(=S)(Oc1cnc(C(C)(C)C)nc1)OC(C)C (centres undefined),outcome,[1],inactive
same,outcome,[2],inactive
same,outcome,[3],inactive
same,outcome,[4],inactive
same,outcome,[5],inactive
same,outcome,[6],inactive
same,outcome,[7],inactive
same,outcome,[16],inactive
same,outcome,[17],inactive
same,outcome,[8],inactive
same,outcome,[9],inactive
same,outcome,[10],inactive
same,AC50,[18],16.5 µM (active)
same,outcome,[19],inactive
same,outcome,[15],inactive
same,outcome,[11],inactive
same,AC50,[12],2.24 µM (active)
same,outcome,[13],inactive
same,AC50,[20],31.4 µM (active)
Cc1cc(C2CC2)nc(Nc2ccccc2)n1,outcome,[1],inactive
same,outcome,[2],inactive
same,outcome,[3],inactive
same,outcome,[5],inactive
same,outcome,[14],inactive
same,outcome,[7],inactive
same,outcome,[8],inactive
same,outcome,[9],inactive
same,outcome,[11],inactive
same,AC50,[12],2.2 µM (active)
same,AC50,[13],1.99 µM (active)
